GAA inhib = blocks human lysosomal alpha-glucosidase; P10253; purified human GAA, 4-MU-alpha-glucoside fluorescence; Potency, µM (titrated, usually from 76.9 µM), most hits filed as inhibitors; actives 0.005% (n = 200,000)
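Compounds are titrated up to 77 uM against 4 nM human enzyme. Substrate 4-methylumbelliferyl-alpha-D-pyranoside (400 uM) reacts 20 min at room temperature in pH 5.0 buffer; liberated 4-methylumbelliferone is read at 440 nm.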
aGlu spleen mod = inhibits or activates alpha-glucosidase in human spleen homogenate | P10253 | human spleen homogenate, 4-MU-alpha-glucoside fluorescence | Potency, µM (highest dose often 79.9 µM), usual class: inhibitors | actives 0.006% (n = 240,000) | AID 2112
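Human spleen homogenate (1 ug) incubated with compounds and 1 mM 4-methylumbelliferyl-alpha-D-glucopyranoside in pH 5.0 citrate/phosphate buffer, 37 C, 40 min. Stopped at pH 10; 4-MU fluorescence (Ex 365/Em 440 nm); AC50 by Hill fit.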
N370S GC = inhibits or activates N370S mutant glucocerebrosidase | actives 0.092% (n = 330,000) | N370S GC spleen homogenate, 4MU-glucoside fluorescence | Potency, µM (top dose mostly 59.4 µM), hits mostly inhibitors | P04062 | AID 2101
GLA inh pH 4.5 = alpha-galactosidase A (human) inhibition, pH 4.5. AID 1467. purified enzyme, 4-MU-alpha-Gal fluorescence, pH 4.5. activity change, negative = inhibition, % at 105 µM. 230,000 tested, under 10 active. P06280
Target sequence (P06280 whole entry, looked up): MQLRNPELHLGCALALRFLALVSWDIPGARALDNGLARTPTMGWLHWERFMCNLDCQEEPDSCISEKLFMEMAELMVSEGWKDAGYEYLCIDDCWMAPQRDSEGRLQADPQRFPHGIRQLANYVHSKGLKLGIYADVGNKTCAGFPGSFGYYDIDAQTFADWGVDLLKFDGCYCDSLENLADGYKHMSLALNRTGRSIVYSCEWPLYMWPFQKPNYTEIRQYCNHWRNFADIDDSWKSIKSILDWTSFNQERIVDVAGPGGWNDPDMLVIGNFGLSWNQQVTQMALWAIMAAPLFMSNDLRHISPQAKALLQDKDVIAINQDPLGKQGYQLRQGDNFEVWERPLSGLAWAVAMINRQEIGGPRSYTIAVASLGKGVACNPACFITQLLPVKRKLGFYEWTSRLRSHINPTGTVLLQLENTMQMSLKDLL
GLA spleen mod = inhibitors or activators of human alpha-galactosidase in spleen homogenate; P06280; human spleen homogenate, 4MU-alpha-Gal fluorescence, 40 min; Potency, µM (highest dose often 80 µM), hits mostly inhibitors; actives 0.008% (n = 240,000)
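qHTS titration in buffer at pH 5.0. Alpha-galactosidase activity in spleen homogenate was measured via 4-methylumbelliferone release from 1 mM fluorogenic substrate after 40 min at 37C and a pH 10 stop. AC50 came from Hill fits of control-normalized data.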
GAA glycogen = alters human alpha-glucosidase cleavage of glycogen; actives 0.38% (n = 300,000); recombinant GAA, glycogen substrate, Amplex Red glucose oxidase fluorescence; Potency, µM (titrated, usually from 76.4 µM), actives largely listed as inhibitors; P10253;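 further: the screen sought inhibitors and activators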
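Recombinant human enzyme (4 nM); glycogen substrate; 37 C, 40 min, pH 5.0. Readout: coupled glucose oxidase/Amplex Red fluorescence.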
A number is an active result; [ ] = another dose, or the depositor's remark. A selection: hits, their analogues and other compounds. The true share with any hit is near 0.43%. The call rests on the fitted dose curve; in most records, active means well fitted curve in the direction sought with a large enough effect; inconclusive means small, poorly fitted or top-dose-only effect, or another doubt; inactive means no such curve, though single readings can be large; an effect the other way counts as inactive or inconclusive.

Screening CC(=O)c1cc2cc(O)ccc2o1 returned GAA inhib inconclusive, aGlu spleen mod inconclusive, N370S GC inconclusive, GLA inh pH 4.5 inconclusive, GLA spleen mod inconclusive and GAA glycogen inactive.
Screening CCOc1ccc(NC(=O)CNC(=O)c2cn(-c3ccccc3OC)c(=O)c3ccccc23)cc1 returned GAA inhib inactive, aGlu spleen mod inactive, N370S GC 13µM, GLA inh pH 4.5 inactive, GLA spleen mod inactive and GAA glycogen inactive.
`N[C@@H](COC(c1cccc(F)c1)c1ccccc1OCc1ccccc1)C(=O)O` (stereo partly specified) gave aGlu spleen mod inactive, N370S GC inactive and GLA spleen mod inactive.
For C[C@H](NC(=O)[C@@H](Cc1c[nH]c2ccccc12)NC(=O)[C@@H](N)Cc1cnc[nH]1)C(=O)N[C@@H](Cc1c[nH]c2ccccc12)C(=O)N[C@H](Cc1ccccc1)C(=O)N[C@@H](CCCCN)C(N)=O the results were aGlu spleen mod inactive, N370S GC inactive and GLA spleen mod inactive.
For COc1ccccc1CNc1nc(-c2ccc(N(C)C)cc2)nc2ccccc12 the results were aGlu spleen mod inactive, N370S GC inactive, GLA inh pH 4.5 inactive and GLA spleen mod inactive.
`Cc1cc(C)c2c(-n3cccc3)c(C(=O)NCC(C)c3ccccc3)sc2n1` (stereo unspecified) gave GAA glycogen inactive.
`C#CCOCCOCCOCCNc1nc(N2CCN(C(=O)CCCCCCCCCCNC(=O)Cn3cc(C[C@@H](C)O)nn3)CC2)nc(N2CCN(C(=O)CCCCCCCCCCNC(=O)Cn3cc(C[C@@H](C)O)nn3)CC2)n1` gave N370S GC inactive.
Screening C#CCCCO/N=C1/C[C@@H](O)[C@@H](O)[C@@H]2[C@@H]3C(=O)N(c4cccc(Oc5ccccc5)c4)C(=O)[C@H]3CC[C@@H]12 returned aGlu spleen mod inactive[17.4 µM], N370S GC inactive[12.8 µM] and GLA spleen mod inactive[17.5 µM].
For CCOC(=O)CSc1nnc(-c2cc(OC)c(OC)c(OC)c2)o1 the results were GAA inhib inactive, aGlu spleen mod inactive, N370S GC inactive, GLA inh pH 4.5 inactive, GLA spleen mod inactive and GAA glycogen inactive.
Screening Fc1ccc(-c2nc3ccccn3c2NCc2ccc3c(c2)OCO3)cc1 returned GAA inhib inactive, aGlu spleen mod inactive, N370S GC inconclusive, GLA inh pH 4.5 inactive, GLA spleen mod inactive and GAA glycogen inconclusive.
`Nc1ccccc1C(=O)NNc1c2ccccc2nc2ccccc12` gave aGlu spleen mod inactive, N370S GC inconclusive, GLA inh pH 4.5 inactive, GLA spleen mod inactive and GAA glycogen 40µM.
`CC(=O)OCOC(=O)CNc1ccccc1OCCOc1ccccc1NCC(=O)OCOC(C)=O` gave aGlu spleen mod inactive, N370S GC inactive and GLA spleen mod inactive.
CCNC(=S)N/N=C(\C)c1ccc2ccccc2c1OC(F)F was read as GAA inhib inactive, aGlu spleen mod inactive, N370S GC inactive, GLA inh pH 4.5 inactive, GLA spleen mod inactive and GAA glycogen 50.1µM.
`COC(=O)c1ccc(O)c(Sc2cc(C(=O)OC)ccc2O)c1` gave GAA inhib inactive, aGlu spleen mod inactive, N370S GC inactive, GLA inh pH 4.5 inactive, GLA spleen mod inactive and GAA glycogen inactive.
Cc1c(N=Cc2ccccn2)c(=O)n(-c2ccccc2)n1C was read as GAA inhib inactive, aGlu spleen mod inactive, N370S GC inactive, GLA inh pH 4.5 inactive, GLA spleen mod inactive and GAA glycogen 13µM.
Screening C=CCc1c(C)nc(-c2ccccc2)nc1N/N=C/c1ccncc1 returned GAA inhib inconclusive, N370S GC inconclusive, GLA inh pH 4.5 inactive, GLA spleen mod inactive and GAA glycogen inactive.
For CCCCc1cc(=O)oc2cc(OC(C)C(=O)NCCN3CCOCC3)c(Cl)cc12 (stereo unspecified) the results were N370S GC 20µM.
Screening COc1ccc(-c2nc3cc(C)ccn3c2NCc2ccc3c(c2)OCO3)cc1 returned GAA inhib inconclusive, aGlu spleen mod inactive, N370S GC inactive, GLA inh pH 4.5 inactive, GLA spleen mod inactive and GAA glycogen inconclusive.
For COc1ccc2c(c1)c(C(=O)N/N=C/c1ccc(O)c(O)c1)c(C)n2C the results were GAA inhib inactive, aGlu spleen mod inactive, N370S GC inactive, GLA inh pH 4.5 inactive, GLA spleen mod inactive and GAA glycogen 31.6µM.
Screening C=C1CC2C(=O)N(Cc3cc(OC)ccc3OC)C(C(=O)OCC)C1N2C (stereo unspecified) returned aGlu spleen mod inactive, N370S GC inactive and GLA spleen mod inactive.
For CCOC(=O)/C(C#N)=C\c1ccc(N2CCN(C/C=C/c3ccccc3)CC2)cc1 the results were GAA inhib inactive, aGlu spleen mod inactive, N370S GC 15.8µM, GLA inh pH 4.5 inactive, GLA spleen mod inactive and GAA glycogen inactive.
CCOc1cc(/C=N/Nc2nn3cnnc3c3ccccc23)ccc1O was read as aGlu spleen mod inactive, N370S GC inactive, GLA inh pH 4.5 inactive, GLA spleen mod inactive and GAA glycogen inconclusive.
`CCOC(=O)Nc1sc(NS(=O)(=O)c2ccc(C)cc2)nc1C` gave GAA inhib inconclusive, aGlu spleen mod inactive, GLA inh pH 4.5 inactive, GLA spleen mod inactive and GAA glycogen 28.2µM.
Screening COC(=O)c1c(NC(=O)COC(=O)CCNS(=O)(=O)c2ccc(NC(C)=O)cc2)sc(C)c1C returned N370S GC 8.9µM.
Screening CCOC(=O)c1c(C)[nH]c(C=Nc2ccc(OC)cc2)c1O returned GAA inhib inactive, aGlu spleen mod inactive, N370S GC inactive, GLA inh pH 4.5 inactive, GLA spleen mod inactive and GAA glycogen 8.91µM.
Screening CCc1nnc(N/N=C/c2cc(C)c(C)cc2C)n1N returned N370S GC inactive and GAA glycogen 8.91µM.
For Cc1cccn2c(=O)c(C=Nc3c(C)n(C)n(-c4ccccc4)c3=O)c(N3CCCC3)nc12 the results were GAA inhib inactive, aGlu spleen mod inactive, N370S GC inactive, GLA inh pH 4.5 inactive, GLA spleen mod inactive and GAA glycogen 11µM.
Screening COC1/C=C/OC2(C)Oc3c(C)c(O)c4c(O)c(c(/C=N/N5CCN(C)CC5)c(O)c4c3C2=O)NC(=O)/C(C)=C/C=C/C(C)C(O)C(C)C(O)C(C)C(OC(C)=O)C1C (stereo unspecified) returned aGlu spleen mod inactive, N370S GC inactive, GLA inh pH 4.5 inactive and GLA spleen mod inactive.
COc1cccc(NC(=O)Nc2cccc(C(=O)O)c2)c1 was read as GAA inhib inactive, aGlu spleen mod inactive, N370S GC inactive, GLA inh pH 4.5 inactive, GLA spleen mod inactive and GAA glycogen inactive.
`Cc1c(C)n(Cc2ccc(F)cc2)c2ccc(C(=O)NCCN3CCOCC3)cc12` gave N370S GC 14µM and GAA glycogen inactive.
`O=[N+]([O-])c1ccccc1/C=N\Nc1nccs1` gave N370S GC inactive.

Screening data: PubChem BioAssay, National Center for Advancing Translational Sciences (NCATS)
